# Test results as given in PubChem BioAssay (NCI).
# The panel holds about 83,000 compounds, 20% with a hit somewhere; the sample as a whole holds those more often.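 The test compound was applied at a single concentration to cells in 96-well plates for 48 hours, and percent growth was recorded.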 Unmarked numbers belong to inactive results. The source made the active and inactive calls. How the source made its calls: active means growth percent below 10; inactive means the rest.
# Test system: SK-MEL-5 melanoma
# Test: NCI-60 one-dose screen, 48 h (100 = growth as untreated, 0 = no growth, -100 = all killed)
# Settings: 10 µM unless noted
row,Structure (SMILES),growth
1,O=[N+]([O-])c1ccc(NC(=S)NNC(=S)Nc2ccc(F)cc2)cc1,89.9%
2,O=C(COc1ccc(/C=C2\C(=O)Nc3ccc(F)cc32)cc1)Nc1ccccc1,100%
3,O=C1[C@@H]2Cc3c([nH]c4ccccc34)[C@H](c3ccc(Br)cc3)N2C(=O)CN1C1CCN(Cc2c(Cl)cccc2Cl)CC1,95.6%
4,C/C(=N\NC(=O)/C=C/CC(=O)O)c1nnn(-c2ccc([N+](=O)[O-])cc2)c1C,99.2%
5,CS(=O)(=O)c1nccc(-c2c(-c3cccc(OCc4ccc(Cl)c(C(F)(F)F)c4)c3)nc3sccn23)n1,97.2%
6,CCOC(=O)Nc1ccc2c(ccn2C(=O)c2cccc(F)c2)c1,27.7%
7,COC(=O)c1cccc(NC2=CC(=O)C(C)=C(C)C2=O)c1,96.3%
8,CCCCc1nc2c(N)nc3ccccc3c2n1Cc1ccc(OC)cc1,47.3%
9,COC(=O)CCSC1=C(C)C(=O)c2ccccc2C1=O,84.2%
10,O=S(=O)(NCCCNc1nccc(-c2[nH]c(-c3ccccc3)nc2-c2ccc(F)c(O)c2)n1)c1cccc(F)c1,46.5%
11,C/C(=C(\c1ccc(O)cc1)c1ccc(OCCN2CCCCCC2)cc1)c1ccc(Cl)cc1,-96% (active)
12,Fc1cccc(Cl)c1/C=N/Nc1nc(N/N=C/c2c(F)cccc2Cl)nc(N2CCCCC2)n1,-59.1% (active)
13,COc1cc2cc(Oc3ccc(NC(=O)Nc4ccc(F)c(C(F)(F)F)c4)cc3)c(C)nc2cc1OCCN(C)C,90.9%
14,COC(=O)c1cccc(NC2=C(Cl)C(=O)C(C)=C(C)C2=O)c1,95.6%
15,O=C1C(SCc2ccccc2)=C(Cl)CN1c1ccc(Cl)cc1,99.3%
16,Cc1ccc2c(n1)C(=O)C(Cl)=C(Nc1cccc(C(F)(F)F)c1)C2=O,96.9%
17,Cc1cc(C)cc(NC2=C(Cl)C(=O)c3nc(C)ccc3C2=O)c1,69%
18,COc1ccc2[nH]cc(/C=N/Nc3ccnc4cc(Cl)ccc34)c2c1,-100% (active)
19,COc1ccccc1N1CCN(C2=C(Cl)C(=O)c3ncccc3C2=O)CC1,96.4%
20,C#CCN(C)CCCOc1ccc(NC(=O)CCCCCCCCC(=O)NO)cc1Cl,54.9%

row,Structure (SMILES),growth
1,Cn1cc(C2=C(c3coc4cc(Br)ccc34)C(=O)NC2=O)c2ccccc21,89.6%
2,CCc1cc(OC(=O)N2CCN(CCC(C)(COC(C)(C)C)COC(C)(C)C)CC2)ccc1Nc1cc(-c2ccc(-n3cccn3)cc2)[nH]n1,90.8%
3,CS(=O)(=O)c1ccc(/C(=N/N=C(N)N)c2ccc(F)cc2)cc1,82.8%
4,O=C(N/N=C\c1ccc(F)cc1)c1ccc2nc(-c3ccc(Br)cc3)[nH]c2c1,56.3%
5,CNC(=O)Nc1ccc(Nc2cc(-c3ccc(-n4cccn4)cc3)[nH]n2)c(C)c1,97.7%
6,COc1ccc(C(C)=C(c2ccc(OCCN(C)C)cc2)c2ccc(OCCN(C)C)cc2)cc1,-82.6% (active)
7,CN1CCN(c2ccc(C(=O)/C=C/c3cc(F)cc(C(F)(F)F)c3)cc2)CC1,71.3%
8,O=C1c2ccccc2C23C(=C(c4cncnc4)c4ccccc42)CCCN13 (stereo not given),98.7%
9,NC(=O)c1c(NC(=O)c2ccc(C(F)(F)F)cc2)sc2c1CCC(=O)C2,-27.2% (active)
10,Cc1ccc2c(n1)C(=O)C(Cl)=C(Nc1cccc(C)c1C)C2=O,-66.1% (active)
11,CCCCCCNC(=O)Oc1ccc(/C(=C(/C)c2ccc(OC)cc2)c2ccc(OCCN3CCCCCC3)cc2)cc1,61.2%
12,NS(=O)(=O)c1ccc(Nc2nc(N/N=C/C=C/c3ccccc3)nc(Nc3ccccc3)n2)cc1,40.3%
13,CC/C(=C(/c1ccc(Cl)cc1)c1ccc(OCCN)cc1)c1ccccc1,99.1%
14,COC(=O)c1ccc(NC2=C(Cl)C(=O)C(C)=C(C)C2=O)cc1,44.6%
15,COc1ccc(NC(=O)CCCCCCNC(=O)C(O)(O)C(F)(F)F)cc1,17%
16,COc1cc2c3c(cc4c5c(ccc4c3c1OC)OCO5)N(CCN(C)C)C2=O,-90.1% (active)
17,O=S(=O)(Oc1ccc(-c2cn3ccoc3n2)cc1)C1CCCCC1,91.1%
18,COc1ccc(-c2nc(C#N)c(N3CCC(S(=O)(=O)N4CCOCC4)CC3)o2)cc1,97.1%
19,O=c1c2cc(-c3ccc(F)cc3F)ccc2n(Nc2ccccc2)c(=O)n1-c1cccc(C(F)(F)F)c1,-53.7% (active)
20,COc1ccc(OC)c(CCn2cncc2-c2c[nH]c3ccc(Cl)cc23)c1,-19.8% (active)

# Test system: UACC-62 melanoma
# Test: as above
# Settings: 10 µM unless noted
row,Structure (SMILES),growth
1,O=[N+]([O-])c1ccc(NC(=S)NNC(=S)Nc2ccc(F)cc2)cc1,58.8%
2,O=C(COc1ccc(/C=C2\C(=O)Nc3ccc(F)cc32)cc1)Nc1ccccc1,88.1%
3,O=C1[C@@H]2Cc3c([nH]c4ccccc34)[C@H](c3ccc(Br)cc3)N2C(=O)CN1C1CCN(Cc2c(Cl)cccc2Cl)CC1,78.3%
4,C/C(=N\NC(=O)/C=C/CC(=O)O)c1nnn(-c2ccc([N+](=O)[O-])cc2)c1C,101%
5,CS(=O)(=O)c1nccc(-c2c(-c3cccc(OCc4ccc(Cl)c(C(F)(F)F)c4)c3)nc3sccn23)n1,87.5%
6,CCOC(=O)Nc1ccc2c(ccn2C(=O)c2cccc(F)c2)c1,32.3%
7,COC(=O)c1cccc(NC2=CC(=O)C(C)=C(C)C2=O)c1,96.2%
8,CCCCc1nc2c(N)nc3ccccc3c2n1Cc1ccc(OC)cc1,68.2%
9,COC(=O)CCSC1=C(C)C(=O)c2ccccc2C1=O,70.9%
10,O=S(=O)(NCCCNc1nccc(-c2[nH]c(-c3ccccc3)nc2-c2ccc(F)c(O)c2)n1)c1cccc(F)c1,18.2%
11,C/C(=C(\c1ccc(O)cc1)c1ccc(OCCN2CCCCCC2)cc1)c1ccc(Cl)cc1,-85.1% (active)
12,Fc1cccc(Cl)c1/C=N/Nc1nc(N/N=C/c2c(F)cccc2Cl)nc(N2CCCCC2)n1,18.3%
13,COc1cc2cc(Oc3ccc(NC(=O)Nc4ccc(F)c(C(F)(F)F)c4)cc3)c(C)nc2cc1OCCN(C)C,106%
14,COC(=O)c1cccc(NC2=C(Cl)C(=O)C(C)=C(C)C2=O)c1,85.5%
15,O=C1C(SCc2ccccc2)=C(Cl)CN1c1ccc(Cl)cc1,93.5%
16,Cc1ccc2c(n1)C(=O)C(Cl)=C(Nc1cccc(C(F)(F)F)c1)C2=O,97.6%
17,Cc1cc(C)cc(NC2=C(Cl)C(=O)c3nc(C)ccc3C2=O)c1,92.7%
18,COc1ccc2[nH]cc(/C=N/Nc3ccnc4cc(Cl)ccc34)c2c1,-98.3% (active)
19,COc1ccccc1N1CCN(C2=C(Cl)C(=O)c3ncccc3C2=O)CC1,83%
20,C#CCN(C)CCCOc1ccc(NC(=O)CCCCCCCCC(=O)NO)cc1Cl,40.6%

row,Structure (SMILES),growth
1,Cn1cc(C2=C(c3coc4cc(Br)ccc34)C(=O)NC2=O)c2ccccc21,60.1%
2,CCc1cc(OC(=O)N2CCN(CCC(C)(COC(C)(C)C)COC(C)(C)C)CC2)ccc1Nc1cc(-c2ccc(-n3cccn3)cc2)[nH]n1,85.8%
3,CS(=O)(=O)c1ccc(/C(=N/N=C(N)N)c2ccc(F)cc2)cc1,74.6%
4,O=C(N/N=C\c1ccc(F)cc1)c1ccc2nc(-c3ccc(Br)cc3)[nH]c2c1,49.2%
5,CNC(=O)Nc1ccc(Nc2cc(-c3ccc(-n4cccn4)cc3)[nH]n2)c(C)c1,114%
6,COc1ccc(C(C)=C(c2ccc(OCCN(C)C)cc2)c2ccc(OCCN(C)C)cc2)cc1,-66.3% (active)
7,CN1CCN(c2ccc(C(=O)/C=C/c3cc(F)cc(C(F)(F)F)c3)cc2)CC1,82.8%
8,O=C1c2ccccc2C23C(=C(c4cncnc4)c4ccccc42)CCCN13 (stereo not given),88.2%
9,NC(=O)c1c(NC(=O)c2ccc(C(F)(F)F)cc2)sc2c1CCC(=O)C2,-24.9% (active)
10,Cc1ccc2c(n1)C(=O)C(Cl)=C(Nc1cccc(C)c1C)C2=O,0.0061% (active)
11,CCCCCCNC(=O)Oc1ccc(/C(=C(/C)c2ccc(OC)cc2)c2ccc(OCCN3CCCCCC3)cc2)cc1,5.76% (active)
12,NS(=O)(=O)c1ccc(Nc2nc(N/N=C/C=C/c3ccccc3)nc(Nc3ccccc3)n2)cc1,66.4%
13,CC/C(=C(/c1ccc(Cl)cc1)c1ccc(OCCN)cc1)c1ccccc1,107%
14,COC(=O)c1ccc(NC2=C(Cl)C(=O)C(C)=C(C)C2=O)cc1,5.89% (active)
15,COc1ccc(NC(=O)CCCCCCNC(=O)C(O)(O)C(F)(F)F)cc1,17.4%
16,COc1cc2c3c(cc4c5c(ccc4c3c1OC)OCO5)N(CCN(C)C)C2=O,-64% (active)
17,O=S(=O)(Oc1ccc(-c2cn3ccoc3n2)cc1)C1CCCCC1,85.3%
18,COc1ccc(-c2nc(C#N)c(N3CCC(S(=O)(=O)N4CCOCC4)CC3)o2)cc1,96.3%
19,O=c1c2cc(-c3ccc(F)cc3F)ccc2n(Nc2ccccc2)c(=O)n1-c1cccc(C(F)(F)F)c1,10.9%
20,COc1ccc(OC)c(CCn2cncc2-c2c[nH]c3ccc(Cl)cc23)c1,40.7%
